Assay results published in the supplement of paper PMC8728848.
Shown is part of a subset that was picked to be rich in the strongest signals.

Key:
Assay in all cases: glycan array binding signal (z-score within array); higher = stronger binding
Settings in all cases: glycan notation: IUPAC condensed, linker removed; mutation: K176L
[1] = target: Neu5Ac(a2-3)Gal(b1-3)GalNAc
Outline: (§1)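 Columns mapping to the same glycan were averaged after glycan names were converted to IUPAC-condensed notation. The data come from 3228 arrays in the Consortium for Functional Glycomics database, limited to those with an available protein sequence. Binding is reported as a within-array Z-score averaged across arrays of one protein sequence and across linkers.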

[2] = target: Neu5Ac(a2-3)Gal(b1-3)GlcNAc(b1-3)Gal(b1-4)GlcNAc
Outline: as §1

[3] = target: Neu5Ac(a2-6)Gal(b1-4)GlcNAc(b1-2)Man(a1-3)[Gal(b1-4)GlcNAc(b1-2)Man(a1-6)]Man(b1-4)GlcNAc(b1-4)GlcNAc
Outline: as §1

[4] = target: Neu5Gc(a2-3)Gal(b1-3)[Fuc(a1-4)]GlcNAc
Outline: as §1

B1: Gal 3 (Homo sapiens), P17931 (protein)
chain: MADNFSLHDALSGSGNPNPQGWPGAWGNQPAGAGGYPGASYPGAYPGQAPPGAYPGQAPPGAYHGAPGAYPGAPAPGVYPGPPSGPGAYPSSGQPSAPGAYPATGPYGAPAGPLIVPYNLPLPGGVVPRMLITILGTVKPNANILDFQRGNDVAFHFNPRFNENNRRVIVCNTLLDNNWGREERQSVFPFESGKPFKIQVLVEPDHFKVAVNDAHLLQYNHRVKKLNEISKLGISGDIDLTSASYTMI
[1]
  glycan array binding signal (z-score): -0.269
[2]
  glycan array binding signal (z-score): 0.372
[3]
  glycan array binding signal (z-score): -0.267
[4]
  glycan array binding signal (z-score): -0.272
